Measured values published in PubChem BioAssay AID588773 (The Scripps Research Institute Molecular Screening Center, 2011).
Active and inactive are the calls of the source.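 The calls were made as follows: active = inhibition of plasma PAF acetylhydrolase at a set limit or more at 0.1 µM, with tenfold selectivity over all off-targets; inactive = inhibition below the limit or weaker selectivity.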

Assay: competitive ABPP of pPAFAH versus proteome off-targets – biochemical, gel-based, FP-Rh fluorescence, mouse, HTS hit compounds, selectivity assay for pPAFAH inhibitor project, late-stage follow-up (AID 588773)
Conditions: MW 32 kDa protein, at 10 µM

outcome, inactive:
O=C(/C=C/c1cccs1)c1cc(Br)ccc1OC(=O)N1CCOCC1
O=C(Oc1ccc(Oc2ccccc2)cc1)N1CCC(O)CC1
CCCCOC(=O)c1ccc(OC(=O)N2CCOCC2)cc1
O=C(Oc1nsnc1N1CCOCC1)N1CCOCC1
O=C(Oc1ccc(-c2ccccc2)cc1)N1CCOCC1
O=C(CCCSc1ccc(Cl)cc1)Nc1cc(S(=O)(=O)N2CCOCC2)ccc1O
O=C(Oc1ccc(-c2ccccc2)cc1)N1CCCCC1
